# This is a sample that favours compounds with a hit; in the whole collection about 4.4% have one here.
# HPGD inh: blocks human HPGD enzyme activity | P15428 | purified HPGD, NADH fluorescence kinetic, PGE2 substrate | Potency, µM, inactives show top-dose activity change, negative = inhibition, hits mostly inhibitors | 150,000 compounds, 4.3% hits | AID 894; active = well fitted inhibition curve with a large enough effect, not every such curve was filed as active; inconclusive = small, poorly fitted or top-dose-only effect, or another doubt; inactive = no such curve, though single readings can be large or run the other way
# Target sequence (P15428 whole entry, looked up): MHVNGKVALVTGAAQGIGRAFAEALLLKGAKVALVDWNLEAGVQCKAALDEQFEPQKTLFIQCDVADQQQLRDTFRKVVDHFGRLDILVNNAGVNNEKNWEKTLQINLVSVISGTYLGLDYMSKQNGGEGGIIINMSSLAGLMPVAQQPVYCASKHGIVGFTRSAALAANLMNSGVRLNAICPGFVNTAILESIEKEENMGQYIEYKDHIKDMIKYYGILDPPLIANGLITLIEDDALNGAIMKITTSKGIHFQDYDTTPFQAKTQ
#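 20 nM HPGD preincubated 15 min at room temperature with compound in 50 mM Tris-HCl pH 8, 0.01% Tween 20. Started with 1 mM NAD+ and 30 uM prostaglandin E2; NADH fluorescence (360/450 nm) read 5 times over 30-s intervals, last minus first.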
# p53ts 39C tox: kills p53ts cells at the nonpermissive temperature; H1299-p53A138V viability at 39C, ATP luminescence, 24 h; 130,000 compounds, 1.5% hits; Potency, µM (series often up to 46.1 µM), inactives show at the top dose activity change, negative = cell killing, usual class: cytotoxic; note: nearly all actives have a fitted effect of over 55% in size
# p53ts 32C kill: p53ts cell cytotoxicity, permissive temperature | Potency, µM (top dose mostly 46.1 µM), without a hit: at the top dose activity change, negative = cytotoxicity, most hits filed as cytotoxic | H1299-p53A138V at 32C, ATP luminescence viability, 24 h | AID 924 | 130,000 compounds, 0.93% hits;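 note: 0% = DMSO and -100% = full killing by reference compound; nearly all actives have a fitted effect of over 55% in size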
#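 H1299-p53 A138V cells (temperature-sensitive p53) exposed 24 h to up to 46 uM compound at 32C, where p53 is wild-type in conformation. Viability read as ATP luminescence and normalised to DMSO and 100 uM tamoxifen. AC50 fitted with the Hill equation.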
# 12-hLO inh: inhibitors of human 12-lipoxygenase (ALOX12) | purified 12-hLO, xylenol orange hydroperoxide absorbance | Potency, µM (highest dose often 57.1 µM), inactives show at the highest dose activity change, negative = inhibition, most hits filed as inhibitors | 150,000 compounds, 0.12% hits | AID 1452; note: nearly all actives have a fitted effect of over 55% in size
#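 Purified human 12hLO (150 nM final) was preincubated with compounds for 15 min at room temperature in 25 mM Hepes pH 7.0, 0.01% Triton X-100, then reacted with 40 uM arachidonic acid for 30 min. Hydroperoxide was detected with ferrous iron/xylenol orange.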
# An asterisk follows results filed as active; ? = inconclusive; nt = no result given; ! = not confirmed by another sample; [ ] = remark or other dose. Unless noted, calls come from the whole dose curve; as a rule, active = well fitted curve in the direction sought with a large enough effect; inconclusive = small, poorly fitted or top-dose-only effect, or another doubt; inactive = no such curve, though single readings can be large; an effect the other way counts as inactive or inconclusive. Unless noted, % is set by controls: 0 for no effect and ±100 for the full control effect; potency is the fitted concentration of half-maximal effect.
SMILES,HPGD inh,p53ts 39C tox,p53ts 32C kill,12-hLO inh
COc1ccc(-c2cc(C(F)(F)F)n3nc(C(=O)N4CCC5(CC4)OCCO5)cc3n2)cc1OC,13µM*,8%,4%,-7%
CCOP(=O)(NC(C)C)Oc1ccc(SC)c(C)c1 (stereo unspecified),5.6µM*,-2%,11%[1.84 µM],-9%
c1ccc(CN2CCC3(CCc4ccccc43)CC2)cc1,0%,?,-13%,-1%
COc1ccc2c3c1O[C@@H]1C(=O)CC[C@@]4(O)[C@@H](C2)N(CC2CC2)CC[C@]314,nt,14%,14%,-3%
CN1CCN(c2ccc(/C=C3\C(=O)NC(=S)N(c4cccc(Br)c4)C3=O)o2)CC1,-10%,nt,nt,-8%
Cc1ccc(CCNC(=O)c2cc3cc(S(=O)(=O)N4CCCCC4)ccc3n2C)cc1,nt,?,7%,nt
COc1cc(OC)cc(-n2nc(C(=O)N3CCC4(CC3)OCCO4)c3ccccc3c2=O)c1,-13%,0%,-4%,-5%
O=c1c2ccccc2[se]n1-c1ccccc1,0.63µM*,?,4%,3.2µM*
O=C1C=CC(=O)C(Cl)=C1,1µM*,nt,nt,?
CN1C(=O)c2ccccc2Sc2ccc(NC(=O)c3ccc(C(F)(F)F)cc3)cc21,nt,?,-5%,nt
c1ccc(CCN2CCOCC2)nc1,-2%,1%[9.22 µM],-2%[9.22 µM],4%[11.4 µM]
CCOc1cc(C=C2C(=O)NC(=O)NC2=O)ccc1OCC(=O)N1CCOCC1,-18%,nt,nt,-3%
CCOC(=O)c1ccc(-n2c(N)c(C(=O)NCC3CCCO3)sc2=S)cc1 (stereo unspecified),7.9µM*,nt,nt,-10%
O=C1c2ccccc2C(=O)N1SC1CCCCC1,2.2µM*,5%,12%,?
CCc1ccccc1Nc1nn2c(=O)c3ccc(C(=O)Nc4cc(C)cc(C)c4)cc3nc2s1,nt,4µM*,3.2µM*,nt
COc1ccc2c(c[n+](C)c3c4cc5c(cc4ccc23)OCO5)c1OC,?,13µM*,5µM*,?
O=c1[nH]c2ccccc2n1C1CCN(CCCC(c2ccc(F)cc2)c2ccc(F)cc2)CC1,-4%,16µM*,25µM*!,-3%
COc1cc2cc(c1Cl)N(C)C(=O)C[C@H](OC(=O)C(C)C)[C@]1(C)O[C@@H]1[C@@H](C)[C@H]1C[C@](O)(NC(=O)O1)[C@@H](OC)/C=C\C=C(\C)C2,-4%,-5%[9.22 µM],9%[9.22 µM],0%[11.4 µM]
O=C(Cn1c(=O)oc2cc(S(=O)(=O)N3CCCCCC3)ccc21)NCc1ccccc1Cl,nt,23%,32%,nt
O=[N+]([O-])c1ccccc1O,-1%,-24%,4%[1.84 µM],-1%
COc1ccccc1N1C(=O)NC(=O)/C(=C/c2ccc3c(c2)Cc2ccccc2-3)C1=O,?,nt,nt,-8%
O=[As](O)(O)c1ccc(Cc2ccc([As](=O)(O)O)cc2)cc1,3.5µM*,50%[9.22 µM],31%[9.22 µM],-24%[11.4 µM]
COC(=O)C1CN(C#N)N(c2ccc(Cl)cc2)C12c1ccccc1-c1ccccc12 (stereo unspecified),14µM*,11µM*,4µM*,-3%
Cc1nc(-c2ccc(-c3ccc(C(=O)N4CCc5cc6c(cc54)C4(CCN(C)CC4)CO6)cc3)c(C)c2)no1,-7%,10µM*,16µM*,19%
CN(C)CCCNc1c2c(nc3ccc(Cl)cc13)CCCC2,-4%,-5%[9.22 µM],-15%[9.22 µM],0%[11.4 µM]
SMILES,HPGD inh,p53ts 39C tox,p53ts 32C kill,12-hLO inh
O=c1[nH]c(=O)n(Cc2ccco2)c(O)c1C=NCc1cccs1,-16%,9%,0%,-19%
CCN(CC)CCN=Cc1c(O)n(Cc2ccccc2)c(=O)[nH]c1=O,35µM*,nt,nt,17%
CN1C[C@@H](CS(=O)(=O)N(C)C)C[C@H]2c3cccc4c3c(cn4C)C[C@@H]21,nt,-8%,-4%,-3%
CCCCCCCC(=O)NC(Oc1ccccc1[N+](=O)[O-])C(Cl)(Cl)Cl (stereo unspecified),10µM*,nt,nt,5%
C/C(=N\Nc1ccccc1)c1c(O)n(Cc2ccccc2)c(=O)[nH]c1=O,28µM*,nt,nt,-19%
Nc1ccc(S(=O)(=O)c2ccc(NCN3C(=O)NC(=O)C(=O)C3=O)cc2)cc1,-18%,-7%[9.22 µM],-1%[9.22 µM],1%[11.4 µM]
Cc1noc(NS(=O)(=O)c2ccc(NC(=O)CCCOc3ccc(Cl)cc3Cl)cc2)c1C,25µM*,19%,12%,-3%
COc1ccc(/C=C2/Sc3ccc(C(=O)N4CCc5ccccc5C4)cc3NC2=O)cc1,16µM*,nt,nt,-3%
CCCN1CC[C@@H]2c3cc(O)ccc3CC[C@H]21,nt,4%,-3%,-2%
CC(C)(C)n1cccc1/C=C1\C(=O)NC(=O)N(c2ccccc2)C1=O,2%,nt,nt,3%
[Cd+2].[Cl-].[Cl-],8.9µM*,1.3µM*,nt,28µM*
CCSCC[C@H](N)C(=O)O,-14%,0%[9.22 µM],6%[9.22 µM],-6%[11.4 µM]
O=C(c1c[nH]c(C(=O)C(Cl)(Cl)Cl)c1)c1ccccc1Cl,14µM*,nt,nt,-9%
N[C@@H](CSC1c2ccccc2-c2ccccc21)C(=O)O,-4%,3%[9.22 µM],-4%[9.22 µM],3%[11.4 µM]
O=C(Nc1nc2ccccc2s1)c1cccn(Cc2ccccc2)c1=O,nt,?,-2%,nt
C[C@@]12CC[C@H](O[C@@H]3O[C@H](CO)[C@@H](O)[C@H](O)[C@@H]3O)C[C@@H]1CC[C@H]1[C@H]2CC[C@@]2(C)[C@@H](C3=CCOC3=O)CC[C@]12O,1%,5%[9.22 µM],-4%[9.22 µM],-4%[11.4 µM]
N#C/C(=C\c1ccc(O)c(O)c1)C(=O)NCCCNC(=O)/C(C#N)=C/c1ccc(O)c(O)c1,16µM*,?,-21%,?
COc1ccc(CN2C(=O)CC(=O)NC2=O)cc1,nt,1%,-5%,-12%
CSc1ccc2c(c1)c(CCN)c(C)n2Cc1ccccc1Cl,-10%,-15%[9.22 µM],4%[9.22 µM],3%[11.4 µM]
Cc1ccccc1N1C(=O)NC(=O)/C(=C\c2cnn(-c3ccccc3)c2)C1=O,10µM*,nt,nt,-9%
O/N=C/c1c[nH]c2ccccc12,7.1µM*,11%,9%,-5%
COc1cc(/C=C2/C(=O)N(c3ccccc3)N=C2C)ccc1OS(=O)(=O)c1ccccc1,20µM*,nt,nt,-1%
O=c1[nH]c(=O)n(Cc2ccc(F)cc2)c(O)c1C=NCCCN1CCOCC1,-7%,7%,1%,1%
Cc1ccc(N2C(=O)NC(=O)/C(=C/c3ccc(OC(=O)c4cccs4)cc3)C2=O)cc1,28µM*,nt,nt,-8%
COc1ccc2nc(NC(=O)c3nc(S(=O)(=O)Cc4cccc(C)c4)ncc3Cl)sc2c1,nt,10µM*,20µM*,nt
CC1=CC(c2ccccc2)NC(=S)N1 (stereo unspecified),13µM*,nt,nt,-10%
COc1ccc2c(c1)c(CCN1CCOCC1)c(C)n2C(=O)c1cccc(Cl)c1Cl,28µM*,?,-17%,-7%
COP(=S)(OC)SCn1nnc2ccccc2c1=O,28µM*,nt,nt,-29%
COc1ccc(CCn2c(O)c(C=NCc3cccnc3)c(=O)[nH]c2=O)cc1OC,-7%,-3%,-1%,-6%

# Compound activity: PubChem BioAssay, National Center for Advancing Translational Sciences (NCATS)
